{"source": "PubChem BioAssay (NCI)", "note": "Where “and” joins values, the source holds several entries; their conditions need not be identical. Equal entries are not always repeated. Compounds without any hit were thinned out: in the full panel of roughly 83,000, 20% have a hit.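 Percent growth is the endpoint: 0 to 100 indicates growth inhibition (40 means 60% inhibition), 0 means no net growth, and negative values indicate cell death.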 Unmarked numbers belong to inactive results. Calls of active or inactive are those of the source.", "data": [{"test_system": "IGROV1 ovarian", "test": "NCI-60 one-dose screen, 48 h (100 = growth as untreated, 0 = no growth, -100 = all killed)", "settings": "10 µM", "description": "(§1) Growth inhibition of the IGROV1 human tumor cell line is measured as a screen for anti-cancer activity. Cells are grown in 96 well plates and exposed to the test compound for 48 hours. Compounds are tested at a single concentration, which is 10^-5 M for most compounds. The reported endpoint is percent growth (GI% or GIPRCNT), where numbers from 0 - 100% represent growth inhibition, and numbers from -100% - 0 represent cell death. For example, a value of 40 represents 60% growth inhibition. A value of 0 means no net growth occurred over the course of the experiment. A value of -40 indicates 40% of cells at the beginning of the experiment died by the end of the experiment. A value of -100 means all cells are dead at the end of the experiment.\n(§2) NCI-60 Human Tumor Cell Lines Screen was performed using the standard one-dose NCI protocol, which is described in more detail at https://dtp.cancer.gov/discovery_development/nci-60/default.htm.\n(§3) Compounds with GIPRCNT values below 10 were considered active. Activity score was based on GIPRCNT using the following formula: […]\n(§4) Score is 0 for GIPRCNT values of 100 or above, 50 for GIPRCNT values of 0, and 100 for GIPRCNT values of -100.", "units": {"growth": "%"}, "values": [{"smiles": "CC#C[C@]1(O)CC[C@H]2[C@@H]3CCC4=CC(=O)CCC4=C3[C@@H](c3ccc4c(c3)OCO4)C[C@@]21C", "growth": 86.1}, {"smiles": "CC1(C)OB(c2ccc(Cn3cc(F)c(=O)[nH]c3=O)cc2)OC1(C)C", "growth": 98.8}]}, {"test_system": "IGROV1 ovarian", "test": "NCI-60 one-dose screen, 48 h (100 = growth as untreated, 0 = no growth, -100 = all killed)", "settings": "10 µM unless noted", "description": "as §1, §2, §3, §4", "values": [{"smiles": "O=C(O)CSCc1nc2ccccc2[nH]1", "growth": "109%"}, {"smiles": "O=C(/C=C\\c1ccnc2ccccc12)c1ccc([N+](=O)[O-])cc1", "growth": "108% and 92.9%"}, {"smiles": "CN(C)CCC(=O)c1ccc(Cl)cc1", "growth": "100% and 116%"}, {"smiles": "O=C(Nc1ccc(Br)cc1)c1cc(Br)ccc1O", "growth": "13.6%"}, {"smiles": "CC1CCCc2sc3nc(NNC(=O)c4cnccn4)n(-c4ccccc4)c(=O)c3c21", "note": "(stereo not given)", "growth": "16.9% and 14.1%"}, {"smiles": "Cc1ccc(NCSc2ccc(Cl)cc2)cc1", "growth": "103% and 80.7%"}, {"smiles": "CCCCOc1cc(C(=O)NCCN(CC)CC)c2ccccc2n1", "growth": "102% and 111%"}, {"smiles": "CN(C)c1ccc(C(=C2C=CC(=[N+](C)C)C=C2)c2ccccc2Cl)cc1", "growth": "-81.1% (active) and -67.1% (active)"}, {"smiles": "CC(=O)C(/C=N/C(N)=O)=C(/C)O", "growth": "114%"}, {"smiles": "C#CCN(C)Cc1ccccc1", "growth": "103% and 120%"}, {"smiles": "CCOc1ccc(Nc2c3ccccc3nc3ccccc23)cc1", "growth": "92.1% and 20.4% and 16.5%"}, {"smiles": "Nc1ncnc2c1ncn2C1CC(O)C(CO)O1", "note": "(stereo not given)", "growth": "116%"}, {"smiles": "COc1ccc2ccccc2c1/C=N/N1CCCCC1", "growth": "116%"}, {"smiles": "COc1ccccc1NC(=O)OCC#CCOC(=O)Nc1ccccc1OC", "growth": "108% and 83.5%"}, {"smiles": "Cn1c(=O)n(-c2ccc(C(C)(C)C#N)cc2)c2c3cc(-c4cnc5ccccc5c4)ccc3ncc21", "growth": "-12.3% (active) and -27.9% (active)"}, {"smiles": "CN(Cc1ccccc1)Cc1ccccc1", "growth": "99.4%"}, {"smiles": "O=C(Nc1ccc([N+](=O)[O-])cc1Cl)c1cc(Cl)ccc1O", "growth": "14.4%"}, {"smiles": "COc1ccc(NC(=S)Nc2ccccn2)cc1", "growth": "106%"}, {"smiles": "CC(O)(CC(=O)CC(=O)c1ccccc1)c1ccccc1", "note": "(stereo not given)", "growth": "91.9% and 103%"}, {"smiles": "O=S(=O)(Nc1ccccc1)C1CCCCC1", "growth": "105% and 127%"}, {"smiles": "CN1C(=O)C(N=Nc2ccc([N+](=O)[O-])cc2)SC1=S", "note": "(stereo not given)", "growth": "56.7% and 71.7%"}, {"smiles": "O=[N+]([O-])c1ccc(-n2[nH]nnc2=S)cc1", "growth": "91.3%"}, {"smiles": "ClC/C=C/CSc1ncnc2nc[nH]c12", "growth": "113% and 101%"}, {"smiles": "O=C(Nc1cccc(Cl)c1)c1cc2ccccc2cc1O", "growth": "22.6% and 24.2%"}, {"smiles": "Nc1ccc2ccc(N)cc2c1", "growth": "73.6%"}, {"smiles": "Cc1ccc(-c2noc(C)n2)cc1", "growth": "102%"}, {"smiles": "CN(C)c1ccc(C(Cc2ccc3ccccc3n2)Cc2ccc3ccccc3n2)cc1", "growth": "36% and 90.3%"}, {"smiles": "COc1cc(-c2nccc3cc4c(cc23)OCO4)cc(OC)c1OC", "growth": "45.8% and 37.7%"}, {"smiles": "S=C1SCN(Cc2ccccc2)CN1Cc1ccccc1", "growth": "34.5%"}, {"smiles": "CCN(CC)CCCC(C)N(Cc1ccccc1)CC(O)c1ccc(Cl)cc1", "note": "(stereo not given)", "growth": "113% and 101%"}, {"smiles": "CC(C)CNC(=O)c1ccccc1C(=O)NC1(C(=O)NCC(C)C)CCCC1", "growth": "111% and 102%"}, {"smiles": "CCOc1ccc2cc(-c3nn(CC4CCN(C)CC4)c4ncnc(N)c34)ccc2c1", "growth": "81.5% and 61.3%"}, {"smiles": "COc1ccc2cc3[n+](cc2c1OC)CCc1cc2c(cc1-3)OCO2", "growth": "84.4% and 74.8%"}, {"smiles": "CCOC(=O)c1c(C)oc(C)c(C(=O)OCC)c1=O", "growth": "114% and 94.7%"}, {"smiles": "c1ccc2c(CC3=NCCN3)cccc2c1", "growth": "108% and 116%"}, {"smiles": "COc1ccccc1/C=N\\N=C(N/N=C/c1ccccc1OC)N/N=C/c1ccccc1OC", "growth": "87.7% and 26.3%"}]}, {"test_system": "IGROV1 ovarian", "test": "NCI-60 one-dose screen, 48 h (100 = growth as untreated, 0 = no growth, -100 = all killed)", "settings": "50 µM", "description": "as §1, §2, §3, §4", "units": {"growth": "%"}, "values": [{"smiles": "CC1(C)OB(c2ccc(Cn3cc(F)c(=O)[nH]c3=O)cc2)OC1(C)C", "growth": 44.1}]}, {"test_system": "IGROV1 ovarian", "test": "NCI-60 one-dose screen, 48 h (100 = growth as untreated, 0 = no growth, -100 = all killed)", "settings": "100 µM", "description": "as §1, §2, §3, §4", "values": [{"smiles": "CC#C[C@]1(O)CC[C@H]2[C@@H]3CCC4=CC(=O)CCC4=C3[C@@H](c3ccc4c(c3)OCO4)C[C@@]21C", "growth": "2.61% (active)"}]}]}
